According to PubChem BioAssay (NCATS):
Records with an inconclusive call do not appear. A call without a number means that no potency is given here. The source made the active and inactive calls. Unless noted, calls come from the whole dose curve; as a rule, active = well fitted curve in the direction sought with a large enough effect; inconclusive = small, poorly fitted or top-dose-only effect, or another doubt; inactive = no such curve, though single readings can be large; an effect the other way counts as inactive or inconclusive.

Assays:
[1] = biological target: Mitogen-activated protein kinase 10 (Mus musculus) (UniProt Q61831); experiment: JNK3 AlphaScreen Assay (AID 530; active = well fitted curve in either direction with a large enough effect, not every such curve was filed as active;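 note: kinase came from lysate of stimulated human HepG2 cells; signal reports phosphorylation of biotinylated GST-cJun 1-79 at Ser73 with 10 µM ATP; series mostly up to about 57 µM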)
Method in brief: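 Activity was read by AlphaScreen after JNK3-containing HepG2 lysate (cytokine pre-activated) phosphorylated biotinylated GST-cJun with 10 uM ATP at room temperature. Phospho-Ser73 cJun antibody with Protein-A acceptor beads provided detection.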

[2] = biological target: Cytochrome P450 3A4 (Homo sapiens) (UniProt P08684); experiment: qHTS Assay for Inhibitors and Substrates of Cytochrome P450 3A4 (AID 884); note: nearly all actives have a fitted effect of over 50% in size; note: potency is the fitted concentration of half-maximal effect
Method in brief: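 Luminescent readout of luciferin produced by CYP3A4 (20 nM) dealkylation of Luciferin-PPXE, 25 uM (its KM). NADPH-driven reaction ran 60 min at RT after 10 min compound preincubation; data scaled to 57 uM ketoconazole as 100% inhibition.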

[3] = biological target: Cytochrome P450 3A4 (Homo sapiens) (UniProt P08684); experiment: qHTS Assay for Activators of Cytochrome P450 3A4 (AID 885); note: nearly all actives have a fitted effect of over 65% in size; note: potency is the fitted concentration of half-maximal effect
Method in brief: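 Using 20nM recombinant human CYP3A4 in potassium phosphate (200mM), substrate Luciferin-PPXE at 25uM, luminescent luciferin detection followed a 60-min RT NADPH reaction; data scaled to 57 uM ketoconazole.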

Sequence of Cytochrome P450 3A4 (Homo sapiens) (P08684 whole entry, looked up): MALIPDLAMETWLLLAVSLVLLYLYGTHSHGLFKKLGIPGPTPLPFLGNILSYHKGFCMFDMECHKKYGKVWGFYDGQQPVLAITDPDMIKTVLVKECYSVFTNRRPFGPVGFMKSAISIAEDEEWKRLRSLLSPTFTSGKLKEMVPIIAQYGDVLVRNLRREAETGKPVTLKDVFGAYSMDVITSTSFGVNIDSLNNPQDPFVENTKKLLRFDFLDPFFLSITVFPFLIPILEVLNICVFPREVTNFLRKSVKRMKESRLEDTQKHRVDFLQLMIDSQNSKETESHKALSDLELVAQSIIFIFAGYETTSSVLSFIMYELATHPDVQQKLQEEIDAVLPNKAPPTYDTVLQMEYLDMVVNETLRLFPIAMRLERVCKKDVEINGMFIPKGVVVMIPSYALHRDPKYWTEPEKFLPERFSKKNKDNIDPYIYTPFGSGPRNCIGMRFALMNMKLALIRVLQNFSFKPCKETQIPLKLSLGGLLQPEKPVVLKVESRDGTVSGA

Row | Structure (SMILES) | outcome [1] | Potency [2] | Potency [3]
1 | C[C@@H]1C=C[C@](Cc2ccccc2)(C(=O)NCCc2c[nH]c3ccccc23)N1C(=O)c1ccccc1 | inactive | 2.51 µM (active) | inactive
2 | CC(=O)N1[C@H](Cc2ccccc2)C=C[C@]1(C)C(=O)NCc1ccc(C)o1 | inactive | 7.94 µM (active) | inactive
3 | COC(=O)c1ccc(C(NC(=O)OCc2ccccc2)/C(=C/[C@@H](C)C(=O)NCc2ccc(OC)c(O)c2)c2cccnc2)cc1 (stereo not given in full) | inactive | 2.51 µM (active) | inactive
4 | C=C(N(C)C)[C@]1(C)C[C@H]1[C@H](NC(=O)CNC(=O)OCc1ccccc1)c1ccccc1 | inactive | 7.94 µM (active) | inactive
5 | CCCCCCN(C(=O)CCCCCN1C(=O)NC(c2ccc(C3CCCCC3)cc2)C(C(=O)OCc2ccccc2)=C1C)C(C(=O)NCCCC)c1ccc(OCC(=O)OC)c(C(=O)OC)c1 (stereo not given) | inactive | 2 µM (active) | inactive
6 | CNC(=O)[C@H](C)/C=C/C(NC(=O)OCc1ccccc1)c1ccc(C(=O)OC)cc1 (stereo not given in full) | inactive | 7.94 µM (active) | inactive
7 | CCCCCCN(C(=O)CCCCCN1C(=O)NC(c2ccc(C(F)(F)F)cc2)C(C(=O)OCc2ccccc2)=C1C)C(C(=O)NCCCC)c1ccc(OCC(=O)OC)c(C(=O)OC)c1 (stereo not given) | inactive | 3.98 µM (active) | inactive
8 | COC(=O)[C@@H]1CCCN1C(=O)[C@H]1C[C@@H]1[C@H](NC(=O)OCc1ccccc1)c1ccccc1 | inactive | 10 µM (active) | inactive
9 | CC(=O)N1C2(C=CC1(C)C(=O)NCc1ccccn1)CCCCC2 (stereo not given) | inactive | 12.6 µM (active) | inactive
10 | CC1(C(=O)NCCc2c[nH]c3ccccc23)C=CCN1C(=O)c1ccccc1 (stereo not given) | inactive | 10 µM (active) | inactive
11 | CC(=O)N1[C@H](C)C=C[C@]1(Cc1ccccc1)C(=O)NCc1cc(F)cc(C(F)(F)F)c1 | inactive | 3.16 µM (active) | inactive
12 | COC(=O)c1ccc(C(NC(=O)OCc2ccccc2)/C(=C/[C@@H](C)C(=O)NCc2cccnc2)c2cccnc2)cc1 (stereo not given in full) | inactive | 1 µM (active) | inactive
13 | CC1(C(=O)NCC2CC2)C=CC2(CCCCC2)N1C(=O)c1ccccc1 (stereo not given) | inactive | 7.94 µM (active) | inactive
14 | CCCCCCN(C(=O)CCCCCN1C(=O)NC(c2ccc(-c3ccccc3)cc2)C(C(=O)OCc2ccccc2)=C1C)C(C(=O)NCCCC)c1ccc(OCC(=O)OC)cc1 (stereo not given) | inactive | 10 µM (active) | inactive
15 | COC(=O)c1ccc(C(NC(=O)OCc2ccccc2)/C(=C/[C@@H](C)C(=O)NCc2cc(C)on2)c2cccnc2)cc1 (stereo not given in full) | inactive | 1.58 µM (active) | inactive
16 | CC(C)NC(=O)[C@@H]1C[C@H]1[C@@H](NC(=O)OCc1ccccc1)c1ccccc1 | inactive | 3.98 µM (active) | inactive
17 | COC(=O)c1ccc(C(NC(=O)OCc2ccccc2)/C(C)=C/[C@@H](C)C(=O)NCCN2CCOCC2)cc1 (stereo not given in full) | inactive | 3.16 µM (active) | inactive
18 | CC(C)CC1(C(=O)NCCc2c[nH]c3ccccc23)C=CCN1C(=O)c1ccccc1 (stereo not given) | inactive | 3.16 µM (active) | inactive
19 | COC(=O)CNC(=O)C1(C)C=CCN1C(=O)c1ccccc1 (stereo not given) | inactive | 39.8 µM (active) | inactive
20 | C[C@]1(C(=O)NCCCNc2ncc(C(F)(F)F)cc2Cl)C=C[C@@H](Cc2ccccc2)N1C(=O)c1ccccc1 | inactive | 3.16 µM (active) | inactive
21 | COC(=O)c1ccc(C(NC(=O)OCc2ccccc2)/C(C)=C/[C@@H](C)C(=O)N(C)Cc2cccnc2)cc1 (stereo not given in full) | inactive | 0.794 µM (active) | inactive
22 | COCCNC(=O)C1(C)C=CC2(CCCCC2)N1C(=O)c1ccccc1 (stereo not given) | inactive | 15.8 µM (active) | inactive
23 | COC(=O)c1ccc(C(NC(=O)OCc2ccccc2)/C(I)=C/[C@@H](C)C(=O)NCC2CC2)cc1 (stereo not given in full) | inactive | 3.98 µM (active) | inactive
24 | COC(=O)c1ccc(C(NC(=O)OCc2ccccc2)/C(F)=C/[C@@H](C)C(=O)NCc2ccc(OC)c(OC)c2)cc1 (stereo not given in full) | inactive | 5.01 µM (active) | inactive
25 | CN(C)c1ccc(CNC(=O)C2(C)C=CCN2C(=O)c2ccccc2)cc1 (stereo not given) | inactive | 10 µM (active) | inactive
26 | CNC(=O)[C@]1(C)C[C@H]1[C@H](NC(=O)[C@]1(C)C[C@H]1[C@H](NC(=O)[C@]1(C)C[C@H]1[C@H](NC(=O)[C@]1(C)C[C@H]1[C@H](NC(=O)OCc1ccccc1)c1ccccc1)c1ccccc1)c1ccccc1)c1ccccc1 | inactive | 12.6 µM (active) | inactive
27 | COC(=O)c1ccc(C(NC(=O)OCc2ccccc2)/C(=C/[C@@H](C)C(=O)N(C)Cc2cccnc2)c2cccnc2)cc1 (stereo not given in full) | inactive | 0.631 µM (active) | inactive
28 | COC(=O)c1ccc(C(NC(=O)OCc2ccccc2)/C(C)=C/[C@@H](C)C(=O)NCCO)cc1 (stereo not given in full) | inactive | 2.51 µM (active) | inactive

Row | Structure (SMILES) | outcome [1] | Potency [2] | Potency [3]
29 | CC(C)CC1(C(=O)NCC2CC2)C=CCN1C(=O)c1ccccc1 (stereo not given) | inactive | 15.8 µM (active) | inactive
30 | COC(=O)N1[C@H](C)C=C[C@]1(Cc1ccccc1)C(=O)NCCCNc1ncc(C(F)(F)F)cc1Cl | inactive | 6.31 µM (active) | inactive
31 | COC(=O)c1ccc(C(NC(=O)OCc2ccccc2)/C(=C/[C@@H](C)C(=O)NCc2nc3ccccc3n2C)c2cccnc2)cc1 (stereo not given in full) | inactive | 2 µM (active) | inactive
32 | CC(C)(C)[Si](OCC[C@@H]1C[C@@]1(C)[C@@H](NP(=O)(c1ccccc1)c1ccccc1)c1ccccc1)(c1ccccc1)c1ccccc1 | inactive | 12.6 µM (active) | inactive
33 | COC(=O)c1ccc(C(NC(=O)OCc2ccccc2)/C(=C/[C@@H](C)C(=O)Nc2ccccc2)c2cccnc2)cc1 (stereo not given in full) | inactive | 1.58 µM (active) | inactive
34 | CN(C)C(=O)[C@H]1C[C@@H]1[C@H](NC(=O)OCc1ccccc1)c1ccccc1 | inactive | 7.94 µM (active) | inactive
35 | COCCNC(=O)[C@@]1(C)C=C[C@@H](Cc2ccccc2)N1C(=O)c1ccccc1 | inactive | 7.94 µM (active) | inactive
36 | CCNC(=O)[C@H](C)/C=C/C(NC(=O)OCc1ccccc1)c1ccc(C(=O)OC)cc1 (stereo not given in full) | inactive | 6.31 µM (active) | inactive
37 | CCCCCCN(C(=O)CCCCCN1C(=O)NC(c2cccc([N+](=O)[O-])c2)C(C(=O)OCc2ccccc2)=C1C)C(C(=O)NCCCC)c1ccc(OCC(=O)OC)c(C(=O)OC)c1 (stereo not given) | inactive | 3.16 µM (active) | inactive
38 | COC(=O)c1ccc(C(NC(=O)OCc2ccccc2)/C(=C/[C@@H](C)C(=O)NCCF)c2cccnc2)cc1 (stereo not given in full) | inactive | 6.31 µM (active) | inactive
39 | Cc1ccc(CNC(=O)C2(CC(C)C)C=CCN2C(=O)c2ccccc2)o1 (stereo not given) | inactive | 15.8 µM (active) | inactive
40 | CC1=C(C(=O)OCc2ccccc2)C(C2CCCCC2)NC(=O)N1CCCCCC(=O)O (stereo not given) | inactive | inactive | 15.8 µM (active)
41 | COC(=O)c1ccc(C(NC(=O)OCc2ccccc2)/C(F)=C/[C@@H](C)C(=O)NCCN2CCOCC2)cc1 (stereo not given in full) | inactive | 3.98 µM (active) | inactive
42 | COC(=O)c1ccc(C(NC(=O)OCc2ccccc2)/C(=C/[C@@H](C)C(=O)N(C)C)c2cccnc2)cc1 (stereo not given in full) | inactive | 5.01 µM (active) | inactive
43 | CC(Cc1ccccc1)C(=O)NCCO (stereo not given) | inactive | 15.8 µM (active) | inactive
44 | COC(=O)c1ccc(C(NC(=O)OCc2ccccc2)/C(=C/[C@@H](C)C(=O)N(C)Cc2ccccc2)c2cccnc2)cc1 (stereo not given in full) | inactive | 2 µM (active) | inactive
45 | COC(=O)[C@H](Cc1ccccc1)NC(=O)[C@]1(C)C[C@H]1[C@H](NC(=O)OCc1ccccc1)c1ccccc1 | inactive | 2 µM (active) | inactive
46 | COC(=O)c1ccc(C(NC(=O)OCc2ccccc2)/C(C)=C/[C@@H](C)C(=O)NCc2cccnc2)cc1 (stereo not given in full) | inactive | 0.794 µM (active) | inactive
47 | CNC(=O)[C@@]1(Cc2ccccc2)C=C[C@@H](C)N1C(=O)OC | inactive | 12.6 µM (active) | inactive
48 | CC(=O)N1[C@H](C)C=C[C@]1(Cc1ccccc1)C(=O)NCCN1CCOCC1 | inactive | 12.6 µM (active) | inactive
49 | COC(=O)c1ccc(C(NC(=O)OCc2ccccc2)/C(F)=C/[C@@H](C)C(=O)N[C@@H](CO)Cc2ccccc2)cc1 (stereo not given in full) | inactive | 7.94 µM (active) | inactive
50 | CCCCNC(=O)C(c1ccc(OCC(=O)OC)c(C(=O)OC)c1)N(CCc1ccccn1)C(=O)CCCCCN1C(=O)NC(c2ccc(-c3ccccc3)cc2)C(C(=O)OCc2ccccc2)=C1C (stereo not given) | inactive | 7.94 µM (active) | inactive
51 | CNC(=O)[C@]1(C)C[C@H]1[C@H](NC(=O)[C@]1(C)C[C@H]1[C@H](NC(=O)OCc1ccccc1)c1ccccc1)c1ccccc1 | inactive | 15.8 µM (active) | inactive
52 | COC(=O)c1ccc(C(/C=C/[C@@H](C)C(=O)NCc2cc(C)n(C)n2)NC(=O)OCc2ccccc2)cc1 (stereo not given in full) | inactive | 2 µM (active) | inactive
53 | COC(=O)c1ccc(C(NC(=O)OCc2ccccc2)/C(F)=C/[C@@H](C)C(=O)NCc2ccc(-c3ccccc3)cc2)cc1 (stereo not given in full) | inactive | 3.98 µM (active) | inactive
54 | CC1=C(C(=O)OCc2ccccc2)C(c2ccccc2-c2ccccc2)NC(=O)N1CCCCCC(=O)O (stereo not given) | inactive | 10 µM (active) | inactive
55 | COC(=O)c1ccc(C(NC(=O)OCc2ccccc2)/C(=C/[C@@H](C)C(=O)NCc2cc(F)cc(F)c2)c2cccnc2)cc1 (stereo not given in full) | inactive | 1.58 µM (active) | inactive
